# The emibetuzumab library of Makowski et al. (2022)
# This is one part of the list. How many sequences the whole screen found active is unknown.
# B1: VH:VL chains; a variant is named by its letters at X, in order (parent)
# chain 1: QVQLVQSGAEVKKPGASVKVSCKASGYTFTDYXMHWVRQAPGQGLEWMGXVNPNXXXTTYNQKFEGRVTMTTDTSTSTAYMELRSLRSDDTAVYYCARXNXLDXWGQGTTVTVSS
# chain 2: DIQMTQSPSSLSASVGDRVTITCSVSSSVSSIYLHWYQQKPGKAPKLLIYSTSNLASGVPSRFSGSGSGTDFTLTISSLQPEDFATYYCQVYSGYPLTFGGGTKVEIK
# Variants of: B1
# Assay: yeast display scFab, FACS + sequencing
# Details: with MET
# Procedure, shortened: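 Heavy-chain CDR mutant scFab yeast surface library, enriched by two magnetic rounds on HGFR-Fc-coated Protein A beads and then by FACS. Cells were labelled with 1 nM HGFR-Fc in PBSB with 1% milk and anti-Myc for 3 h at room temperature, and the top 50% antigen-positive cells were gated. Round-3 sorted and input populations were deep sequenced in two replicates. Antigen binding call: positive if a sequence occurred in both antigen-positive samples, negative if it occurred only in input.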
row,Variant,antigen binding call
1,SEARSDVV,no binding
2,DREEGAVV,no binding
3,YKERGDVV,binds
4,SKERGDVV,no binding
5,FRERGAVV,binds
6,YRERGAVV,binds
7,FRTRGAVV,binds
8,YKGEGDVV,no binding
9,SRTRGFVV,no binding
10,VAETAAAA,no binding
11,AEARAAGS chain 1 V37I,no binding
12,VARAADAD,no binding
13,ATGEGDWS,no binding
14,VGATSFSA,no binding
15,YKAGGSGV,binds
16,YKERASGV,no binding
17,YEKGGDGV,no binding
18,YKGGSFGV,no binding
19,YKGGSSGV,binds
20,YKGAASGV,no binding
21,YKKGGSGV,binds
22,FTGTSAAF,no binding
23,VTEGDDVF,no binding
24,YRKGSSWD,binds

row,Variant,antigen binding call
1,YRKGSAWD,binds
2,DGKEGYWA,no binding
3,DAEGDDGA,no binding
4,YRGAGFVD,no binding
5,YRGAGSLD,binds
6,YRGAGSVD,binds
7,FRGAGSVA,binds
8,FRGAGSVD,binds
9,SKTKSDVA,no binding
10,SKERGDWV,no binding
11,VERKGYLA,no binding
12,VETGNSSA,no binding
13,AGGGNAGD,no binding
14,VRGGDDVF,no binding
15,VRRGSSLF,binds
16,VRRGSSAD,binds
17,VRRGSSAF,binds
18,VGGTSSAD,no binding
19,VREAADSF,no binding
20,VRGRSDVF,no binding
21,VRGRSSLF,binds
22,DAKENAVY,no binding
23,YTGGDDVY,no binding
24,VAEATDLY,no binding

row,Variant,antigen binding call
1,DAGGASLD,no binding
2,STATADVA,no binding
3,SAGEGDWV,no binding
4,AKTRDFVA,no binding
5,DTAGDAAV,no binding
6,FERTSALF,no binding
7,VKRGSSLF,binds
8,FKRGSSLF,binds
9,VKETSVLF,no binding
10,VAKRDSAS,no binding
11,VRRGSSAS,binds
12,VRTEDDAS,no binding
13,FKAEAFSF,no binding
14,VAGTGSSV,no binding
15,DAEATDGA,no binding
16,DATGGDGY,no binding
17,DTGGSASA,no binding
18,YAKRDAGD,no binding
19,YRKRGAGD,binds
20,YRKRGAVD,binds
21,YRKRGAAD,binds
22,YRKGGAVD,binds
23,AKATADVD,no binding
24,DTGGGDAV,no binding

row,Variant,antigen binding call
1,YRGAGSAD,binds
2,YKGAGSAD,no binding
3,YRGAGAAD,binds
4,YAGAGSAD,no binding
5,YKGKGAWV,binds
6,VKGKGDWV,no binding
7,YKTKSDWV,no binding
8,YAGKGAWV,no binding
9,YKGKSAWV,binds
10,DEGGTDSA,no binding
11,SEEEGSAA,no binding
12,YKGKGFAA,no binding
13,SKAKGSAA,binds
14,SKRRSVGA,no binding
15,YKGKGSAA,binds
16,SKGKGVGA,binds
17,SKGKGSSA,no binding
18,SKGKGSAA,binds
19,AARADSGD,no binding
20,DEGRSVAA,no binding
21,DAARAVSS,no binding
22,VAKADALD,no binding
23,FKGEGDSA,no binding
24,VKGKGSAA,binds

row,Variant,antigen binding call
1,YRGKGSAA,binds
2,VRAGGDSF,no binding
3,VTAESSSF,no binding
4,VRERGSSF,binds
5,YAEGASSF,no binding
6,VRERGDWF,no binding
7,VRARGSSF,binds
8,YRERGSSF,binds
9,AETAGAAA,no binding
10,DAATAYGS,no binding
11,FRGKGSGD,binds
12,FRGTGSGD,no binding
13,FATRASGD,no binding
14,FRTKGSGD,binds
15,FATKGFGD,no binding
16,VEEEGDGV,no binding
17,YAGTGFWV,no binding
18,DEGGTDAV,no binding
19,FREEGFSV,no binding
20,FKGKGAAF,no binding
21,FRGKGASV,binds
22,FRGKGAAV,binds
23,YKGRASAV,no binding
24,FKGKGAVV,binds

row,Variant,antigen binding call
1,FREGSASV,no binding
2,YKGKGSAV,binds
3,DATGGSGD,no binding
4,FKATTVVD chain 1 S88F,no binding
5,YKGGGSAV,binds
6,FKGKGAAV,binds
7,AKGKGAAV,no binding
8,FKGRGAAS,binds
9,DKGGGFAV,no binding
10,VKGKGDAV,no binding
11,FRGKGSAV,binds
12,YEGGGSAV,no binding
13,YRGKGSAV,binds
14,DAGGADAV,no binding
15,DEGGTDWY,no binding
16,YKRGDAGY,binds
17,YKRESAGY,binds
18,YKRRDAVY,no binding
19,YTRGAAGY,no binding
20,YARETDVV,no binding
21,DGARNAGV,no binding
22,VTGTGSSA,no binding
23,YRKGGAAS,binds
24,FRKGGAGS,binds

row,Variant,antigen binding call
1,YRKGGAGS,binds
2,YRKGGFSS,no binding
3,FRKRSFSS,no binding
4,YETGAAAA,no binding
5,YTRGADGA,no binding
6,YRTEGAVA,binds
7,ARRGSDVA,no binding
8,DREEGAVA,no binding
9,YRRGSAVA,binds
10,YRRGAAAA,binds
11,YRRGGAAA,binds
12,DETGGDWF,no binding
13,VEEEGDWV,no binding
14,VTGTGDWF,no binding
15,YRRGGAVA,binds
16,YRRGGAWA,binds
17,YREKAAWA,no binding
18,YTRGADWA,no binding
19,YRRGAAWA,binds
20,YRRGSAWA,binds
21,DEGGDDAA,no binding
22,VKGRADSA,no binding
23,VEKTGVGA,no binding
24,YRAGSAAA,binds

row,Variant,antigen binding call
1,YRAGTAAA,binds
2,DRAGDAAA,no binding
3,YEAGTAVA,no binding
4,YAAKTAAA,no binding
5,YRAESAAA,binds
6,YRAKGAAA,binds
7,VAEGGYAV,no binding
8,VTAEDFGV,no binding
9,AARADAVA,no binding
10,DGGKNDLA,no binding
11,VKEKGDSA,no binding
12,VKGRGDSF,no binding
13,YGGRGSWV,no binding
14,VKEKGSLF,binds
15,VKEKGYLV,no binding
16,YKGRGSWF,binds
17,VKGRGSVF,binds
18,VKGRGSSF,binds
19,DKGRGSSA,no binding
20,VTGRGDVF,no binding
21,YAGRGDWF,no binding
22,VEGRGDVF,no binding
23,VTTRADVV,no binding
24,YTGGADAV,no binding

row,Variant,antigen binding call
1,VKGRGSLF,binds
2,YKGRGALF,binds
3,DGARGALF,no binding
4,YKGRGSLF,binds
5,YKARSALF,binds
6,VKGRASGF,no binding
7,DAGGADWA,no binding
8,SARTDFWF chain 1 K19N,no binding
9,ATKTAFVS chain 1 M34I,no binding
10,SEAGDAVV,no binding
11,VTTRADVY,no binding
12,FRGESAGS,binds
13,FRGESAGV,binds
14,FKGEGAGV,no binding
15,DAKENDVF,no binding
16,VEGTSDLS,no binding
17,YAKADSGA,no binding
18,YRKGGSGA,binds
19,YRTGGSGA,binds
20,FARKGSGA,no binding
21,YTTGGDGA,no binding
22,YTKRSSGA,no binding
23,YRKGSSGA,binds
24,YRRKGSGA,binds
